# SENP8 block-1: human SENP8 protease inhibitors, primary screen, biochemical, fluorescence, Nedd8 protein substrate, uHTS. Sentrin-specific protease 8 (Homo sapiens), Q96LD8. recombinant SENP8. inhibition, % at 20 µM. 0.64% of 360,000 active. AID 602440, 2012; in the data active = inhibition mostly above about 40%, no sharp cut-off; inactive = mostly below about 27%
# Target sequence (Q96LD8 whole entry, looked up): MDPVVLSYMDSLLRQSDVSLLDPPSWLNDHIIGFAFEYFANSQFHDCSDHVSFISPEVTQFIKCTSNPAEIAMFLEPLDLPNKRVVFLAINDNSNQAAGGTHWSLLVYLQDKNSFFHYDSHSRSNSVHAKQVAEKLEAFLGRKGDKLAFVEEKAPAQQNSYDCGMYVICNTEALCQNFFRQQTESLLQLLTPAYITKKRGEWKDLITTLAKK
# SENP6 block: SENP6 protease inhibitors, primary screen, biochemical, luminescence, uHTS. Recombinant SENP6 catalytic domain, aminoluciferin luminescence. inhibition, % at 10 µM. 1.8% of 330,000 active. AID 2599, 2010;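 active = inhibition above about 50% at the single tested dose, limit read from the data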;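 note: plate controls were DMSO wells with enzyme for no effect and DMSO wells lacking enzyme for full effect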
# SENP8 block-2: SENP8 protease inhibitors, primary screen, biochemical, luminescence. Sentrin-specific protease 8 (Homo sapiens), Q96LD8. purified SENP8, Z-RLRGG-aminoluciferin cleavage. inhibition, % at 10 µM. 1.2% of 330,000 active; in the data active = inhibition above about 50%
# HSP90 refold inh: HSP90 inhibitors, primary screen, cell lysate, luminescence. AID 1789, 2009. 0.91% of 290,000 active. Heat shock protein HSP 90 (rabbit reticulocyte lysate; luciferase refolding). inhibition, % at 5.6 µM. Rabbit reticulocyte lysate, luciferase refolding luminescence, 3 h;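 active = inhibition above the screen-wide mean plus 3 SD, computed separately per campaign, cut at about 16% in these data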;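 note: 0% = DMSO wells and 100% = 60 µM geldanamycin wells; inhibitors lower the luminescence because luciferase stays unfolded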
# SENP7 inh: SENP7 protease inhibitors, primary screen, biochemical, luminescence, uHTS; Sentrin-specific protease 7 (Homo sapiens), Q9BQF6; recombinant SENP7, Z-RLRGG-aminoluciferin luminescence, 40 min; inhibition, % at 5 µM; 1.5% of 330,000 active; AID 434973, 2010;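 active = inhibition above about 50% at the single test dose, limit read from the data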;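 note: plate controls were DMSO with enzyme for no effect and no enzyme buffer wells for full effect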
# Target sequence (Q9BQF6 706-1050 limits assumed): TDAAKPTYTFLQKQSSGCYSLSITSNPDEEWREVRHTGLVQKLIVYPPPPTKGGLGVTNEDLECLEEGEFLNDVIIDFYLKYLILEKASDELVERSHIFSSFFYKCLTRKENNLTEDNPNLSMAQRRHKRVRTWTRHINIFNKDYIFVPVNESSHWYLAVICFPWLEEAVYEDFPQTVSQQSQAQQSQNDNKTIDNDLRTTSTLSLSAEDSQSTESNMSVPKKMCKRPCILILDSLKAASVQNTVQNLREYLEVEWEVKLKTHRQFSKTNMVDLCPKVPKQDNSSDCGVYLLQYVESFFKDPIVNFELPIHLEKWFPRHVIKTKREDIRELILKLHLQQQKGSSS
# * hit, by the source's call; i = inactive; . = not tested or not shown. An excerpt weighted towards active compounds, which were near 2.7% of everything screened.
SMILES,SENP8 block-1,SENP6 block,SENP8 block-2,HSP90 refold inh,SENP7 inh
CCOC(=O)/C(=C/c1c(C)n(C)c2ccc([N+](=O)[O-])cc12)C(C)=O,20.9,-1.7,-0.1,-4.0,-5.0
Oc1c(CN2CCOCC2)cc(CN2CCOCC2)c(O)c1O,52.2*,.,.,.,.
CCSc1nnc(NC(=O)c2ccccc2)s1,-15.8,53.0*,29.4,0.1,40.2
CC(C)CC(=O)N1CCN(S(=O)(=O)c2ccc(C3CCCCC3)cc2)CC1,12.4,0.1,-2.4,.,3.9
COc1cccc(N=Nc2c(N)[nH]n3c(=O)cc(-c4ccccc4)nc23)c1,65.3*,23.4,16.5,0.5,12.2
O=C1/C(=C\c2ccc(-c3ccccc3Cl)o2)SC(=S)N1CC1CCCO1 (stereo not drawn),43.7*,9.4,-18.4,3.6,5.4
Cc1cc2nn(-c3ccc(F)cc3)nc2cc1N,-335.3,76.1*,70.5*,1.2,5.8
O=c1cc(-c2ccc(F)cc2)[nH][nH]1,27.5,-0.9,-5.5,16.6*,5.8
O=C(O)c1ccc(/C=C2\SC(=S)N(NC(=O)c3ccccc3[N+](=O)[O-])C2=O)cc1,31.1,2.0,-9.9,1.1,-12.4
CC1=NN(c2ccccc2)C(=O)C1N=Nc1ccc(N)cc1 (stereo not drawn),60.9*,6.2,11.1,8.4,10.8
COC(=O)C1=C(CN2CCc3ccccc32)NC(=O)NC1c1cc(C)ccc1C (stereo not drawn),-8.0,-4.2,-2.7,7.9,0.3
COc1cccc(-c2csc(NC3OC(=O)c4c3ccc(OC)c4OC)n2)c1 (stereo not drawn),14.7,-25.3,-13.4,-0.3,-4.9
Cn1c(O)c(/C=N/Nc2ccccc2)c(=O)n(C)c1=O,17.3,-14.1,-9.6,16.1*,-12.4
CC1=NN(c2ccccc2)C(=O)/C1=C/c1ccc[nH]1,46.5*,-21.7,-10.5,-4.5,-6.8
Cc1nnc(N/N=C/c2ccc(Br)cc2)n1N,12.9,11.7,-13.8,-0.2,19.1
COc1ccccc1CNC(=O)COC(=O)CSc1ccc(C)c(C)c1,-2.0,-10.4,6.4,.,-1.0
O=C1C(NS(=O)(=O)c2ccc(Br)cc2)=C(N2CCCCC2)C(=O)c2ccccc21,63.6*,24.9,2.4,-0.5,5.3
O=C1/C(=C/c2ccco2)SC(=S)N1CC1CCCO1 (stereo not drawn),42.5*,-25.7,2.9,8.0,9.6
O=C(Nc1ccc2c(c1)OCO2)c1ccc2c(c1)OCO2,9.4,86.1*,67.1*,6.5,84.5*
COc1nc(-c2ccc(C)cc2)ccc1-c1noc(-c2ccco2)n1,-285.5,-10.2,-6.8,8.7,-0.1
CCC(CNc1cc(OC)cc2cccnc12)NC1CCCCC1 (stereo not drawn),33.8,.,.,29.2*,.
CCCOc1ccc(/C=N/Nc2cccc([N+](=O)[O-])c2)c(O)c1,26.5,-0.4,9.5,0.9,-2.2
COc1ccc(C(=O)COC(=O)CN2C(=O)c3ccccc3C2=O)c(OC)c1,0.6,-6.3,-15.3,-3.0,-6.2
O=C(CN1CCN(c2ccc(F)cc2)CC1)N1N=CCC1c1ccccc1 (stereo not drawn),13.9,-10.2,-4.8,2.8,7.3
Oc1c(N=Nc2nn[nH]n2)ccc2ccccc12,54.6*,.,.,.,.
SMILES,SENP8 block-1,SENP6 block,SENP8 block-2,HSP90 refold inh,SENP7 inh
CCOC(=O)C1/C(=N\O)CC(C)(O)C(C(=O)OCC)C1c1ccc(OC)c(OC)c1 (stereo not drawn),8.2,-16.8,1.1,-0.8,6.7
Cc1cc(=O)n2[nH]c(N)c(N=Nc3ccccc3)c2n1,16.0,.,.,-1.8,.
COc1ccc(C(=O)NN(C)c2nc(C(F)(F)F)nc3ccccc23)cc1,9.0,.,.,-2.5,.
CCCn1nc(C(=O)N2CCc3ccccc3C2)c2ccccc2c1=O,28.7,-7.6,0.8,-1.6,0.7
Cc1cccc(COc2ccc(/C=N/NC(=O)c3nnn(-c4nonc4N)c3COc3ccc(F)cc3)cc2)c1,-137.8,-41.3,-11.8,16.1*,-8.8
COc1ccc(/C=C2/C(=O)N(c3ccccc3)N=C2C)cc1OC,74.8*,13.1,2.0,5.3,30.3
CN(C)c1ccc(Cc2cc3c(O)ccc(O)c3cc(Cc3ccc(N(C)C)cc3)c2=O)cc1,51.7*,.,.,.,.
COc1ccccc1N(C)S(=O)(=O)c1ccc(Cl)c(C(=O)Nc2cccc(C)n2)c1,-4.5,13.5,2.8,.,0.9
O=C(Nc1ccccc1F)Oc1cccc(OC(=O)Nc2ccccc2F)c1,18.9,69.2*,63.9*,-1.1,73.1*
Cc1cc(C)c(S(=O)(=O)N2CCN(C(=O)C3CC3)CC2)c(C)c1,9.0,-16.4,-2.3,.,1.3
Cc1cc(C)c(Nc2cc(S(=O)(=O)O)c(N)c3c2C(=O)c2ccccc2C3=O)c(C)c1,48.4*,.,.,-0.8,.
O=C(O)/C=C\C(=O)Nc1ccc(N2CCN(c3ccc(Cl)cc3)CC2)cc1,39.4,-0.2,-3.2,-0.2,-1.2
CC1=NN(c2ccc([N+](=O)[O-])cc2)C(=O)C1,71.0*,.,.,.,.
CCCCNC(=O)CCCCC(=O)N/N=C/c1ccccc1Cl,3.7,-8.3,-15.9,0.6,-10.7
Cc1ccn2cc(-c3ccc(O)c(O)c3)nc2c1,-279.5,67.4*,55.8*,15.2,67.0*
Cc1noc(NC(=O)c2c(-c3c(Cl)cccc3Cl)noc2C)c1[N+](=O)[O-],23.6,-28.7,-7.5,2.6,-4.9
COc1ccc(CN2CCCC2C(=O)Nc2ccc(OC)c(OC)c2)cc1OC (stereo not drawn),-4.3,-18.9,-3.1,4.0,64.4*
COc1cc(OC)cc(C(=O)N2CCN(C3CCN(Cc4ccccc4)CC3)CC2)c1,5.6,-14.6,0.8,1.6,-0.9
CN(C)S(=O)(=O)c1ccc(C(=O)Nc2nc3ccccc3[nH]2)cc1,-15.3,-18.3,-11.6,-4.2,0.7
Cc1nnc2c(Oc3ccccc3)nc3ccccc3n12,32.6,-5.9,-3.0,-2.3,0.6
COc1ccc(NC(=O)c2cc3n(n2)C(C(F)(F)F)CC(c2ccco2)N3)cc1 (stereo not drawn),15.2,5.2,2.8,0.5,-1.8
CC1=NN(c2ccccc2)C(=O)/C1=C/c1c(O)n(-c2ccc(F)cc2)[nH]c1=O,30.9,57.5*,31.1,-2.1,-2.4
O=C(c1ccc([N+](=O)[O-])o1)N1CCN(c2nc3c(F)cc(F)cc3s2)CC1,15.2,-2.0,8.1,.,12.5
CN(C)S(=O)(=O)c1ccc(NC(=O)c2ccccn2)cc1,13.9,-7.4,-12.8,4.1,21.6
C#CCn1c(=NC(=O)CSC(C)=O)sc2cc(F)ccc21,-1.4,11.9,9.0,7.5,8.5
CC(=O)c1c(C)[nH]c(C(=O)COC(=O)CCCOc2ccccc2)c1C,-17.6,2.0,-1.3,4.1,-1.5
Oc1ccc2ccccc2c1C=NCc1ccccc1,5.5,60.3*,13.6,9.7,13.8
Cc1ccc(NC(=O)Nc2ccc(F)cc2)nc1,27.2,8.2,-10.7,-4.7,12.3
O=C(/C=C/c1ccccc1)C1C(=O)c2ccccc2C1=O,11.1,19.7,3.2,0.0,23.3

# Screens (PubChem BioAssay)
